Compounds without any hit were thinned out: in the full panel of roughly 79,000, 15% have a hit. Activity calls are given as the source filed them. Cut-off read from the data, not from the text of the source: active = growth inhibition above about 70%; inactive = the rest.
Columns and labels:
[1] = NCI Yeast Anticancer Drug Screen. Data for the rad52 strain (AID 147);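 note: 0% = growth of vehicle-treated control cultures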; conditions: S. cerevisiae rad52 mutant growth inhibition, active compounds read high
In short: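 Genetically altered yeast (DNA damage repair defect) treated with compound; inhibition calculated relative to vehicle.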

[2] = NCI Yeast Anticancer Drug Screen. Data for the wt1 strain (AID 149);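 note: 0% = growth of vehicle-treated wt1 cultures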; conditions: S. cerevisiae wt1 strain (SPY 50644) growth inhibition, active compounds read high
In short: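 Readout: yeast growth inhibition, normalised to vehicle controls, in the wt1 strain exposed to test compounds.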

[3] = NCI Yeast Anticancer Drug Screen. Data for the rad50EPP+ strain (AID 151);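 note: 0% = growth of vehicle-treated control cultures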; conditions: S. cerevisiae rad50 mutant strain, active compounds read high
In short: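 Strain rad50EPP+; compound exposure; % growth inhibition vs vehicle.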

[4] = NCI Yeast Anticancer Drug Screen. Data for the mgt1 strain (AID 153); conditions: S. cerevisiae mgt1 mutant growth inhibition, active compounds read high
In short: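 Read-out: yeast growth inhibition vs vehicle control. Strain mgt1, drawn from a panel altered in DNA damage repair or cell cycle control.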

[5] = NCI Yeast Anticancer Drug Screen. Data for the rad50 strain (AID 155);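 note: 0% = growth of vehicle-only cultures of the same strain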; conditions: S. cerevisiae rad50 strain growth inhibition, active compounds read high
In short: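 Compounds were tested on a yeast strain with an engineered DNA damage repair alteration; the reported value is growth inhibition normalised to vehicle treatment.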

[6] = NCI Yeast Anticancer Drug Screen. Data for the mec2-1 strain (AID 157); conditions: S. cerevisiae mec2-1 strain, active compounds read high
In short: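 Cells of the genetically defined mec2-1 yeast strain are incubated with test compound. Inhibition of growth is calculated against vehicle-treated controls.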

[7] = NCI Yeast Anticancer Drug Screen. Data for the rad14 strain (AID 159);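 note: 0% = growth of vehicle-treated control cultures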; conditions: S. cerevisiae rad14 strain growth inhibition, active compounds read high
In short: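 Compound-treated yeast with a defined DNA-repair lesion; growth inhibition normalised to vehicle-treated cultures.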

[8] = NCI Yeast Anticancer Drug Screen. Data for the sgs1 mgt1 strain (AID 161);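 note: 0% = growth of cultures given vehicle only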; conditions: S. cerevisiae sgs1 mgt1 strain, active compounds read high
In short: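 Genetically altered yeast, compound exposure, growth inhibition relative to vehicle.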

[9] = NCI Yeast Anticancer Drug Screen. Data for the CLN2oe strain (AID 163);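 note: 0% = growth of vehicle-only control cultures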; conditions: S. cerevisiae CLN2oe strain, active compounds read high
In short: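 Strain altered in cell-cycle control, incubated with compound; growth compared to solvent-treated controls.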

[10] = NCI Yeast Anticancer Drug Screen. Data for the cln2 rad14 strain (AID 165);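 note: 0% = growth equal to vehicle treated cultures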; conditions: S. cerevisiae cln2 rad14 strain, active compounds read high
In short: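 The screen exposed genetically defined yeast (cln2 rad14) to test compounds and scored growth inhibition relative to vehicle-treated controls.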

[11] = NCI Yeast Anticancer Drug Screen. Data for the bub3 strain (AID 167); conditions: S. cerevisiae bub3 mutant strain, active compounds read high
In short: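 Growth of a checkpoint-deficient yeast mutant is measured after compound exposure. Values represent inhibition relative to vehicle.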

[12] = NCI Yeast Anticancer Drug Screen. Data for the wt2 strain (AID 169);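 note: 0% = growth of vehicle-treated yeast cultures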; conditions: S. cerevisiae wt2 strain growth inhibition, active compounds read high
In short: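 Steps: yeast strain treated with compound; growth recorded; inhibition calculated relative to cultures given vehicle alone.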

[13] = NCI Yeast Anticancer Drug Screen. Data for the mlh1 strain (AID 171);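 note: 0% = growth of vehicle-treated control cultures of the same strain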; conditions: S. cerevisiae mlh1 strain growth inhibition, active compounds read high
In short: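 Yeast screen: mutant strain plus compound, growth scored against vehicle control wells.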

[14] = NCI Yeast Anticancer Drug Screen. Data for the mlh1 rad18 strain (AID 175); conditions: S. cerevisiae mlh1 rad18 strain growth inhibition, active compounds read high
In short: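 Compound-treated yeast growth, normalised to vehicle controls. Strain bears defined DNA repair mutations.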

[15] = NCI Yeast Anticancer Drug Screen. Data for the rad18 strain (AID 177); conditions: S. cerevisiae rad18 mutant growth inhibition, active compounds read high
In short: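 Inhibition values reflect reduced yeast growth compared with vehicle-treated controls, using a strain engineered with a DNA damage repair defect.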

[16] = NCI Yeast Anticancer Drug Screen. Data for the sgs1 strain (AID 173);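 note: 0% = growth of vehicle-only control cultures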; conditions: S. cerevisiae sgs1 mutant, active compounds read high
In short: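 Inhibition of yeast growth served as the measure. The mutant strain was treated with each compound, and growth was normalised to cultures receiving vehicle alone.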

[17] = at 5.0 µM (retest, dose inferred, filed as 0.5)
[18] = at 50.0 µM (retest, dose inferred, filed as 5.0)

Measured: growth inhibition

CCOC(=O)CC1(C(=O)OCC)c2[nH]c3ccccc3c2CCN1Cc1ccccc1 (stereo unspecified)
active: [5]; at 50.0 µM 70.9% | [9]; at 100.0 µM 74% | [10]; at 50.0 µM 74%
inactive: [1]; at 1.2 µM -1% | [1]; at 3.7 µM 0% | [1]; at 11.0 µM 1% | [1]; at 33.0 µM 7% | [1]; at 100.0 µM 45% | [2]; at 1.2 µM -3% | [2]; at 3.7 µM -2% | [2]; at 11.0 µM -1% | [2]; at 33.0 µM -5% | [2]; at 100.0 µM 42% | [3]; at 1.2 µM -7% | [3]; at 3.7 µM -7% | [3]; at 11.0 µM -11% | [3]; at 33.0 µM -9% | [3]; at 100.0 µM 0% | [4]; at 1.2 µM -2% | [4]; at 3.7 µM -1% | [4]; at 11.0 µM 1% | [4]; at 33.0 µM 3% | [4]; at 100.0 µM 50% | [5]; at 1.2 µM -2% | [5]; at 3.7 µM -2% | [5]; [17] 50% | [5]; at 11.0 µM 5% | [5]; at 33.0 µM 5% | [5]; [18] 50% | [5]; at 100.0 µM 38% | [6]; at 1.2 µM -3% | [6]; at 3.7 µM -4% | [6]; [17] 13% | [6]; at 11.0 µM -5% | [6]; at 33.0 µM -2% | [6]; [18] 13% | [6]; at 50.0 µM 61.2% | [6]; at 100.0 µM 50% | [7]; at 1.2 µM 1% | [7]; at 3.7 µM 1% | [7]; at 11.0 µM 1% | [7]; at 33.0 µM 3% | [7]; at 100.0 µM 33% | [8]; [17] 43% | [8]; [18] 43% | [8]; at 50.0 µM 62% | [9]; at 1.2 µM -1% | [9]; at 3.7 µM 2% | [9]; at 11.0 µM 4% | [9]; at 33.0 µM 12% | [10]; [17] -4% | [10]; [18] -4% | [11]; at 1.2 µM -3% | [11]; at 3.7 µM -7% | [11]; [17] 6% | [11]; at 11.0 µM 8% | [11]; at 33.0 µM 26% | [11]; [18] 6% | [11]; at 50.0 µM 55.1% | [11]; at 100.0 µM 37% | [12]; at 1.2 µM -1% | [12]; at 3.7 µM 0% | [12]; at 11.0 µM 0% | [12]; at 33.0 µM 2% | [12]; at 100.0 µM 45% | [13]; at 1.2 µM -4% | [13]; at 3.7 µM -3% | [13]; at 11.0 µM -2% | [13]; at 33.0 µM 11% | [13]; at 100.0 µM 45% | [14]; [17] 31% | [14]; [18] 31% | [14]; at 50.0 µM 65.2% | [15]; at 1.2 µM -3% | [15]; at 3.7 µM -15% | [15]; at 11.0 µM 8% | [15]; at 33.0 µM 3% | [15]; at 100.0 µM 35%

Cc1ccc(NC(=O)/C(CC2N=c3c(ccc4c(O)c5ccccc5c(O)c34)=NC2O)=N/NC(C)(C)C)cc1 (stereo unspecified)
active: [5]; at 50.0 µM 77.6%
inactive: [1]; at 1.2 µM 7% | [1]; at 3.7 µM 9% | [1]; at 11.0 µM 33% | [1]; at 33.0 µM 49% | [1]; at 100.0 µM 61% | [2]; at 1.2 µM -19% | [2]; at 3.7 µM 2% | [2]; at 11.0 µM -2% | [2]; at 33.0 µM 8% | [2]; at 100.0 µM -6% | [3]; at 1.2 µM 16% | [3]; at 3.7 µM 34% | [3]; at 11.0 µM 44% | [3]; at 33.0 µM 50% | [3]; at 100.0 µM 54% | [4]; at 1.2 µM 16% | [4]; at 3.7 µM 5% | [4]; at 11.0 µM -1% | [4]; at 33.0 µM 22% | [4]; at 100.0 µM 22% | [5]; at 1.2 µM 17% | [5]; at 3.7 µM 23% | [5]; [17] -3% | [5]; at 11.0 µM 30% | [5]; at 33.0 µM 54% | [5]; [18] 65% | [5]; at 100.0 µM 65% | [6]; at 1.2 µM 15% | [6]; at 3.7 µM 18% | [6]; [17] 13% | [6]; at 11.0 µM 38% | [6]; at 33.0 µM 44% | [6]; [18] 25% | [6]; at 50.0 µM 1.25% | [6]; at 100.0 µM 35% | [7]; at 1.2 µM 9% | [7]; at 3.7 µM -9% | [7]; at 11.0 µM -10% | [7]; at 33.0 µM 0% | [7]; at 100.0 µM 1% | [8]; [17] -7% | [8]; [18] 2% | [8]; at 50.0 µM -0.2% | [9]; at 1.2 µM -5% | [9]; at 3.7 µM -2% | [9]; at 11.0 µM 3% | [9]; at 33.0 µM 0% | [9]; at 100.0 µM 1% | [10]; [17] -25% | [10]; [18] -3% | [10]; at 50.0 µM -19.9% | [11]; at 1.2 µM -3% | [11]; at 3.7 µM -2% | [11]; [17] 3% | [11]; at 11.0 µM -1% | [11]; at 33.0 µM 1% | [11]; [18] 17% | [11]; at 50.0 µM 33.6% | [11]; at 100.0 µM -1% | [13]; at 1.2 µM 7% | [13]; at 3.7 µM 16% | [13]; at 11.0 µM 10% | [13]; at 33.0 µM 28% | [13]; at 100.0 µM 16% | [16]; at 1.2 µM 3% | [16]; at 3.7 µM 4% | [16]; at 11.0 µM 2% | [16]; at 33.0 µM 1% | [16]; at 100.0 µM 1% | [14]; [17] 3% | [14]; [18] 32% | [14]; at 50.0 µM 27.4% | [15]; at 1.2 µM -4% | [15]; at 3.7 µM 12% | [15]; at 11.0 µM 20% | [15]; at 33.0 µM 40% | [15]; at 100.0 µM 18%

CC1=C(C(=O)NCc2ccccc2)C(c2ccccc2)C(C(=O)NCc2ccccc2)=C(C)N1
inactive: [1]; at 1.2 µM -3% | [1]; at 3.7 µM -4% | [1]; at 11.0 µM -4% | [1]; at 33.0 µM -20% | [2]; at 1.2 µM 0% | [2]; at 3.7 µM -1% | [2]; at 11.0 µM -4% | [2]; at 33.0 µM 4% | [3]; at 1.2 µM -3% | [3]; at 3.7 µM -1% | [3]; at 11.0 µM 3% | [3]; at 33.0 µM 3% | [3]; at 100.0 µM 0% | [4]; at 1.2 µM -2% | [4]; at 3.7 µM -2% | [4]; at 11.0 µM -3% | [4]; at 33.0 µM 6% | [5]; at 1.2 µM -14% | [5]; at 3.7 µM 21% | [5]; [17] 2% | [5]; at 11.0 µM 22% | [5]; at 33.0 µM 36% | [6]; at 1.2 µM -1% | [6]; at 3.7 µM -4%
active: [1]; at 100.0 µM 85% | [2]; at 100.0 µM 89% | [4]; at 100.0 µM 97% | [5]; [18] 75% | [5]; at 50.0 µM 75.5% | [5]; at 100.0 µM 91%

From PubChem BioAssay (NCI)
